Sampled rows, rich in hits. Any-hit rate of the full collection: about 1.9%.
PP5 inh: PP5 phosphatase inhibitors, primary screen, biochemical, fluorescence; purified PP5c, OMFP substrate fluorescence; inhibition, % at 6.7 µM; 320,000 compounds, 0.18% hits; AID 1987, 2009;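 active means inhibition above the campaign's mean inhibition across all tested compounds plus 3 SD, cut at about 9.5% in these data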;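 further: 0% = DMSO only and 100% = 100 µM cantharidin control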
PP1 inh: PP1-alpha phosphatase inhibitors, primary screen, counter-screen for PP5 inhibitor project, biochemical, fluorescence, OMFP substrate, single point. purified PP1alpha. inhibition, % at 6.7 µM. 320,000 compounds, 0.9% hits;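 active means inhibition above the mean inhibition of all tested compounds plus 3 SD, computed separately for each screening campaign, cut at about 15% in these data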
Target sequence (P62136 whole entry, looked up): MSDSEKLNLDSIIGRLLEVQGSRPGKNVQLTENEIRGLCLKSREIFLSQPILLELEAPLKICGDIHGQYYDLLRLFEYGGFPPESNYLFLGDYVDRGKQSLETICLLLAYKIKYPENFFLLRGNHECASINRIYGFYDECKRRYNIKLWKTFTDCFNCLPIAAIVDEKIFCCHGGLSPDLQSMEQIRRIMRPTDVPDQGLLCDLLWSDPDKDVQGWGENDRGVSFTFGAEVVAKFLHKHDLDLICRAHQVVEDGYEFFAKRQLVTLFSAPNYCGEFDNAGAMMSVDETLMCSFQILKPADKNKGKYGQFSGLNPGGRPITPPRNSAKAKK
Cardio protect: cardioprotection against H2O2-induced cell death, primary screen, uHTS, H9c2 cells, ATPLite luminescence. H9c2 cardiomyocytes, H2O2 injury protection, 2 h. AID 588492, 2011. protection from H2O2 cell death, % at 20 µM. 360,000 compounds, 0.63% hits;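 active means compounds giving at least 50% protection of heart cells from peroxide-induced death in the single-dose screen, raw or plate-pattern-corrected value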;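 further: 0% = DMSO wells with peroxide and 100% = DMSO wells without peroxide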
ATG4B inhibitor: ATG4B protease inhibitors, primary screen, biochemical, fluorescence, uHTS. Cysteine protease ATG4B (Homo sapiens), Q9Y4P1. ATG4B cleavage of LC3-PLA2, NBD-HPC fluorescence, 1 h. inhibition, % at 8.33 µM. 340,000 compounds, 0.51% hits. AID 504462, 2011; in the data active means inhibition above about 40%
PP1 confirm: PP1 phosphatase inhibitors, confirmation, biochemical, fluorescence, OMFP substrate, triplicate. 1,900 compounds, 52% hits. purified PP1alpha. shares compounds with PP1 inh. inhibition, % at 6.7 µM. AID 2358, 2010;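 active means mean PP1 inhibition above a set limit taken from the earlier primary screen, cut at about 15% in these data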
PP5 counter: PP5 phosphatase inhibition by PP1 hits, confirmation, counter-screen for PP1 inhibitor project, biochemical, fluorescence, triplicate | shares compounds with PP1 inh | inhibition, % at 6.7 µM | 1,900 compounds, 4% hits | purified PP5c, OMFP fluorescence;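 active means mean PP5 inhibition over triplicate wells above about 9.5% taken from the earlier PP1 screen, limit read from the data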
* = called active by the depositor; / = no result given.

SMILES	PP5 inh	PP1 inh	Cardio protect	ATG4B inhibitor	PP1 confirm	PP5 counter
CCOC(=O)c1sc(-c2ccc(Cl)cc2)nc1O	1	25*	-2	3	18*	-3
O=c1cc(-c2ccccc2)cc(-c2ccccc2)n1O	0	20*	63*	2	13	-3
O=C(Nc1ccccc1N1CCOCC1)c1cc(-c2ccncc2)nc2ccccc12	1	7	40	-5	/	/
N#Cc1c(SCC(=O)Nc2nc3ccc(Br)cc3s2)sc2c(O)cc(=O)[nH]c12	0	18*	-1	17	13	0
COC(=O)/C=c1/s/c(=C(/C#N)C(=O)N2CCCCC2)n(-c2ccccc2)c1=O	-2	-1	13	-3	/	/
CSCCC(NC(=O)COc1ccccc1)C(=O)N(C)CC(=O)Nc1c(C)cccc1C (centres undefined)	0	21*	-3	-2	-5	-4
CCOc1cc(C2C(C(=O)c3ccco3)=C(O)C(=O)N2CCc2ccccc2)ccc1O (centres undefined)	1	20*	2	-14	22*	-1
Cc1ccc(S(=O)(=O)N2CCN(c3nc(CN4CCCC4)nc4sc(C)c(C)c34)CC2)cc1	-2	19*	7	34	4	0
CCOC(=O)c1c(C)[nH]c(C)c1C(=O)COC(=O)[C@@H](NC(=O)c1ccco1)C(C)C	/	/	8	1	/	/
CCn1cc(C(=O)NCc2ccco2)c(=O)c2cc(F)c(N3CCN(C(=O)c4ccco4)CC3)cc21	2	18*	14	-17	8	-5
O=C(O/N=C1\CCCc2ccccc21)c1cccc(Cl)c1	-1	0	-15	32	/	/
COc1cccc(/C=N/Nc2ncnc3c2ncn3Cc2ccccc2)c1O	3	20*	60*	-25	27*	-1
CCOC(=O)c1sc(N2C(=O)C(O)=C(C(=O)c3ccco3)C2c2cccc(Cl)c2)nc1C (centres undefined)	2	27*	6	/	17*	-1
CCCCN(C(=O)Cc1ccc(S(=O)(=O)N2CCOCC2)s1)c1c(N)n(CCCC)c(=O)[nH]c1=O	-2	-4	9	-3	/	/
CCN(Cc1nc2cc(Cl)ccc2c(=O)[nH]1)C(=O)c1cc(C2CC2)nn1-c1ccccc1	/	/	14	11	/	/
CC(C)CN(C(=O)c1ccc(F)cc1F)c1c(N)n(CC(C)C)c(=O)[nH]c1=O	2	3	7	5	/	/
O=c1cc(-c2ccc([N+](=O)[O-])cc2)nc2cc(-c3ccc(F)cc3)[nH]n12	0	35*	18	-7	34*	1
Cc1cccc(NC(=O)Cn2c(C)c(C#N)c3ccccc32)c1C	2	21*	6	-3	19*	-1
COc1ccc(CNC(=O)COC(=O)c2cccs2)cc1	2	2	1	-6	/	/
COc1ccc2nc(-c3ccccn3)[nH]c2c1	1	-2	-13	-4	/	/
CCCN(CC(=O)Nc1ccccc1C)C(=O)Cc1c[nH]c2ccccc12	/	/	-6	0	/	/
Cc1ccc(/C=C2\SC(=S)N(NS(=O)(=O)c3ccc(C)cc3)C2=O)cc1	4	5	-4	13	/	/
COc1ccc(C=CC(=O)c2ccc(OC)c(OC)c2O)cc1OC	/	/	30	-10	/	/
N#Cc1c(SCC(=O)Nc2nc3ccccc3s2)sc2c(O)cc(=O)[nH]c12	1	19*	-11	-30	1	-3
CC(=O)c1cccc(NC(=O)CSc2nnnn2C2CCCC2)c1	/	/	1	-5	/	/
SMILES	PP5 inh	PP1 inh	Cardio protect	ATG4B inhibitor	PP1 confirm	PP5 counter
COc1ccc(/C=N/NC(=O)c2ccc(NC(C)=O)cc2)cc1COc1ccc(F)cc1F	1	22*	-8	-2	12	-2
COc1cccc(CNC(=O)c2ccncc2)c1	2	-2	7	-4	/	/
O=C(CSc1cn(CCNC(=O)c2ccc3ccccc3c2)c2ccccc12)NCc1ccco1	5	18*	3	-23	5	5
COc1cccc2sc(N(CCCN(C)C)C(=O)c3ccc(S(=O)(=O)N4CCc5ccccc5C4)cc3)nc12	0	5	-22	6	/	/
c1ccc(-c2ccc(-n3ccnc3)cc2)cc1	-1	5	-4	-2	/	/
Cc1ccc(/C=N/NC(=O)c2ccncc2)cc1	2	-2	2	-2	/	/
COc1ccc(C(=O)Nc2ccc(Cl)cc2C(=O)N2CCCC(C)C2)cc1 (centres undefined)	-1	60*	2	0	-1	-1
C#CCOCCOCCOCCNc1nc(N2CCN(C(=O)C(Cc3ccc(O)cc3)n3cc(C(N)CC(C)C)nn3)CC2)nc(N2CCN(C(=O)C(Cc3cc4ccccc4[nH]3)n3cc(C(N)C(C)CC)nn3)CC2)n1 (centres undefined)	3	20*	/	/	-24	-4
S=C(NCCCN1CCN(CCCNC(=S)NC2CCCCC2)CC1)NC1CCCCC1	/	/	-9	-3	/	/
CC(=O)Nc1cccc(NC(=O)CSc2ncc(C(=O)Nc3ccc(F)cc3)c(=O)n2C)c1	1	34*	-3	-3	2	2
COc1ccc(S(=O)(=O)Nc2ccc(F)c(F)c2)cc1C(=O)N1CCOCC1	-4	22*	-8	2	-3	-5
O=C(NCc1ccc2c(c1)OCO2)C12CN(Cc3ccccc3)CC1C(c1cccc([N+](=O)[O-])c1)=NO2 (centres undefined)	2	25*	-2	4	12	-2
CCOC(=O)c1sc2nc3c(SCC(=O)O)cc(C(=O)c4cc(F)ccc4O)cn3c(=O)c2c1C	1	61*	-8	24	48*	-3
CCOc1ccc(C(=O)Nc2ccccc2N2CCOCC2)cc1	2	-4	12	3	/	/
CSc1nnc(N2C(=O)C(O)=C(C(=O)c3ccc(C)o3)C2c2ccc(C)cc2)s1 (centres undefined)	2	30*	-3	0	25*	-2
O=C(CSc1nc2ccsc2c(=O)n1CC1CCC(C(=O)O)CC1)c1ccc(Cl)cc1 (centres undefined)	-3	20*	-5	6	11	-3
CC1Cc2ccccc2N1C(=O)CSc1nncs1 (centres undefined)	1	-4	0	-5	/	/
COc1ccccc1CNC(=O)c1ccc2nc3[nH]c4ccccc4c3nc2c1	3	21*	40	23	23*	-2
O=C(Oc1ccc2c(-c3ccccc3)cc(=O)oc2c1)c1cccs1	2	-1	40	-5	/	/
Oc1ccccc1C(Nc1nccs1)c1ccc2cccnc2c1O (centres undefined)	-3	23*	32	8	20*	-1
CN(C)CCNc1nc2sc3c(c2c(=O)n1CCc1ccccc1)CCCCC3	-1	2	-18	-4	/	/

Assay outcomes as filed in PubChem.
